Shown is part of a subset that was picked to be rich in hits.
SF1 inhibitor: inhibitors of human SF-1, primary screen, cell-based, CHO-K1, Gal4-SF-1 LBD, luciferase luminescence; Steroidogenic factor 1 (Homo sapiens), Q13285; CHO-K1 Gal4-SF-1 LBD luciferase reporter; inhibition, % at 10 µM; 65,000 tested, 0.55% active; AID 525, 2006;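 active = inhibition above the mean inhibition of all tested compounds plus 3 SD, cut at about 48% in these data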;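 also: 0% = SF-1 transfected cells with DMSO and 100% = mock-transfected cells lacking SF-1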
Target sequence (Q13285 whole entry, looked up, the tested form may be a part): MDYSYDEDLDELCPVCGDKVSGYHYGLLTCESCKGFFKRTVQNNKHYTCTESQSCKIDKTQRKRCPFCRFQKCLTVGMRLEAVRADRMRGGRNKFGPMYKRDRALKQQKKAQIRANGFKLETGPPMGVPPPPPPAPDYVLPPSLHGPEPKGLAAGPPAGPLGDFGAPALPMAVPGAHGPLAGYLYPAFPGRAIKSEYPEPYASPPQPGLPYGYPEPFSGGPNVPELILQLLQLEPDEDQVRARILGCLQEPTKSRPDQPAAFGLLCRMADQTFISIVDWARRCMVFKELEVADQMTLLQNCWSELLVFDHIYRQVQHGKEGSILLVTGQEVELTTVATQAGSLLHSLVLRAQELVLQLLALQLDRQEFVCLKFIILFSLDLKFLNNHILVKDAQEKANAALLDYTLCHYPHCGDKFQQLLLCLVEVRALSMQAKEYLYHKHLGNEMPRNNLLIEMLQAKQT
Numbers without * were called inactive.

SMILES | SF1 inhibitor
Cc1cc(C(=O)CSc2nc3ccccc3o2)c(C)n1C1CC1 | -61
Clc1ccc(-n2ncc3c(N4CCCC4)ncnc32)cc1 | 61*
COc1ccc(CCC(=O)Nc2ccc(-c3noc(-c4ccc(OC)c(OC)c4)n3)cc2)cc1 | -75
c1ccc(-c2nnc(-c3ccccn3)nn2)nc1 | -47
CCCc1cc(=O)oc2cc(Oc3ncccn3)ccc12 | -14
S=c1nc(-c2ccccc2)n(CCCN2CCOCC2)c2c1CCCC2 | -10
CCCCC(c1nnnn1Cc1ccco1)N1CCN(c2nc3ccccc3s2)CC1 (configuration not stated) | 6
Cn1c(-c2ccc(Br)o2)nc2cc(Br)ccc21 | -89
CCC(C)(C)n1nnnc1C(c1cccc(C#N)c1)N1CCN(c2cccc(C)c2C)CC1 (configuration not stated) | 8
O=C1CC(c2cccs2)Sc2nc3ccccc3n21 (configuration not stated) | -80
COc1cccc(NC(=O)C2CCCN(S(=O)(=O)c3cccc4cccnc34)C2)c1 (configuration not stated) | 4
Cc1c(NS(=O)(=O)CC23CCC(CC2=O)C3(C)C)c(=O)n(-c2ccccc2)n1C (configuration not stated) | -10
CCC(=O)NCCCOc1ccccc1 | -2
CCOC(=O)CSc1nc2cc(C(=O)NCc3ccco3)ccc2c(=O)n1-c1ccc(F)cc1 | 51*
Cc1cnc(NC(=O)c2ccco2)s1 | -53
CC(C)(C)c1cc(CN2CCCC(O)C2)c(O)c(C(C)(C)C)c1 (configuration not stated) | 14
COc1ccc(-c2noc(CCCC(=O)O)n2)cc1 | 57*
CC(=O)CC1OC(=O)C(Br)=C1NCc1ccccc1 (configuration not stated) | 79*
c1csc(CSc2nc3ccccc3s2)c1 | -52
O=C(c1ccc(CS(=O)(=O)Cc2ccc(Cl)cc2)o1)N1CCCC1 | 5
Cc1cc(Br)c2c(c1)=C(c1sc(N3CCCCCC3)nc1O)C(=O)N=2 | -50
COc1ccc(Cl)c(Cn2c(NCc3ccco3)nc3c2c(=O)n(C)c(=O)n3C)c1 | 49*
CC(=O)Nc1ccc(SCC(=O)c2cc(C)n(Cc3cccs3)c2C)cc1 | 58*
CN1C(=O)c2ccc(C(=O)NC3CCCCC3)cc2C1=O | -6
Cc1csc2nc(CNS(=O)(=O)c3ccc(-c4ccccc4)cc3)cn12 | 3
SMILES | SF1 inhibitor
COc1ccc(-c2cc(C(F)(F)F)nc(N3CCN(c4ccccc4)CC3)n2)cc1OC | -12
O=C(CCC1CCCCC1)NCc1ccncc1 | 15
O=C(OCc1nc2ccccc2s1)c1cccs1 | -50
O=C(Nc1ccccc1F)c1ccncc1 | 5
Nc1c(C(=O)NC2CCCC2)sc2nc(-c3cccs3)ccc12 | -60
CC(=O)Nc1cccc(-c2nnc(-c3ccccc3)o2)c1 | -51
CCSc1ncc(Cl)c(C(=O)N(Cc2ccc(N(C)C)cc2)C2CCS(=O)(=O)C2)n1 (configuration not stated) | 4
CCN(Cc1nc2cc(OC)c(OC)cc2c(=O)[nH]1)C(=O)c1ccc(S(=O)(=O)N(C)C)cc1 | 12
O=C(NCc1cccs1)c1cc(-c2ccccc2)on1 | -41
O=C(CSc1nnc(-c2cccnc2)o1)Nc1ccccn1 | -76
CCOC(=O)c1sc2nc(NC(=O)C(C)(C)C)sc2c1C | -44
COc1ccccc1N(Cc1cc2cccc(C)c2[nH]c1=O)C(=O)C(C)C | 2
O=C1NC(c2ccc3c(c2)OCO3)Nc2ccccc21 (configuration not stated) | -72
CN(C)c1ccc(N/C=C/C(=O)c2ccccc2)cc1 | 66*
Cc1csc(NC(=O)c2sc3nc(-c4cccs4)ccc3c2N)n1 | -50
O=C(NCC1COc2ccccc2O1)c1ccc(Cl)cc1 (configuration not stated) | -60
COc1ccc(-c2nc3c(c(SCC(=O)N4CCOCC4)n2)COC(C)(C)C3)cc1 | 4
Cc1ccc2nc(Cc3ccc(N)cc3)oc2c1 | -68
CC1(C)CC(=O)C(CC2=C(O)CC(C)(C)CC2=O)=C(O)C1 | -3
COc1ccc(C(=O)Nn2c(SCC(=O)NCc3ccco3)nc3ccccc3c2=O)cc1 | 62*
Cc1nc2nc(-c3ccccc3)cn2nc1C | 55*
CC(Sc1ccccn1)C(=O)Nc1ccccc1 (configuration not stated) | -57
CN1C(=O)C(O)(C2COC(C)(C)CC2=O)c2cc(Br)ccc21 (configuration not stated) | -8
COc1ccc(N2CCN(C(c3cccs3)C(C)NC(=O)c3ccco3)CC2)cc1 (configuration not stated) | -16
CC1Cc2cc(/C(O)=C3/C(=O)C(=O)N(CCCN(C)C)C3c3ccncc3)ccc2O1 (configuration not stated) | -4
SMILES | SF1 inhibitor
COc1cccc(NC(=O)N2CCC(N3CCCCC3)CC2)c1 | 21
CCSc1nnc(Nc2ccccc2)s1 | -54
CS(=O)c1nc(-c2ccc(Br)cc2)cc(-c2ccccc2)c1C#N (configuration not stated) | 61*
CN(CC1CCCO1)S(=O)(=O)c1ccc(C(=O)Nc2nc(-c3ccccn3)cs2)cc1 (configuration not stated) | 70*
Cc1nn(-c2ccccc2)c(C)c1C(=O)OCC(=O)c1c(N)n(CC(C)C)c(=O)n(C)c1=O | 55*
O=c1[nH]c(CN2CCN(Cc3ccccc3)CC2)nc2sc3c(c12)CCC3 | -5
O=C(c1cc(-c2cccc(O)c2)on1)N1CCN(C(c2ccccc2)c2ccccc2)CC1 | 5
Clc1ccc(SCCCCn2cncn2)cc1 | -15
CCOc1ccccc1N(CC(=O)Nc1ccc(C)cc1)S(C)(=O)=O | 2
Cc1noc(C)c1CSc1nc2ccccc2s1 | -19
CCN(CC)S(=O)(=O)c1ccc(NC(=O)c2ccccn2)cc1 | -55
CCOC(=O)CC(=O)CSc1nnc2c(n1)[nH]c1ccccc12 | -53
Cc1n[nH]c(C)c1S(=O)(=O)N1CCC(C(=O)O)CC1 | 2
O=C(COc1ccc(F)cc1Br)N1CCc2ccccc21 | -51
CCn1cnc2c1c(=O)n(CC(=O)Nc1cc(C)on1)c(=O)n2Cc1ccccc1 | 0
Cc1ccc(C)c(/C(O)=C2\C(=O)C(=O)N(CCCn3ccnc3)C2c2ccncc2)c1 (configuration not stated) | 6
COc1cccc(C(O)c2cnc(C(C)C)n2C)c1OC (configuration not stated) | -6
Cc1csc2ncc(C(=O)Nc3ccccc3F)c(=O)n12 | -50
O=C(CSc1nccn1-c1cccc(Cl)c1)NC1CCCC1 | -2
Clc1ccc(OCCN2CCN(c3ncnc4sccc34)CC2)cc1 | 90*
CCOc1ccc(N2C(=O)c3cccnc3C2Nc2ccc(C)cc2)cc1 (configuration not stated) | 0
NC(=O)c1nsc(C(=O)N(CC(=O)NCc2ccc3c(c2)OCO3)C2CCCCC2)c1N | -29
Nc1nc(Cl)nc2c1ncn2[C@H]1C[C@H](O)[C@@H](CO)O1 | 79*
CCCCN(CCCC)S(=O)(=O)c1ccc(C(=O)Nc2nnc(CSC)o2)cc1 | 55*
Cc1ccc2c(c1)NC(=O)C(CC(=O)NCCCN1CCN(c3cc(Cl)ccc3C)CC1)O2 (configuration not stated) | 13
COC(=O)COc1ccc(S(=O)(=O)NCc2ccncc2)cc1 | 17
Cc1csc(SCC(=O)c2cc(C)n(Cc3cccs3)c2C)n1 | 60*
CCOc1ccc(-n2cc(C(=O)N3CCN(C)CC3)c3cc(OC)c(OC)cc3c2=O)cc1 | -3

Compound activity as filed in PubChem BioAssay.
